Most compounds without a hit are left out; they make up all but 3.2% or so of the library.
CHT inh: inhibits the human high affinity choline transporter. AID 488975. Q9GZV3. B-score at 10 µM. CHT-expressing cells, membrane potential dye, choline response; hits give low values. 310,000 compounds, 0.86% hits;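 active means B-score over 3 SD under the library average, and starting fluorescence ratio not unusually high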;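 further: choline stimulus applied at its EC90 after an EC20 pre-addition; B-score computed on integrated fluorescence ratio after choline addition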
PHOSPHO1 block: inhibitors of human PHOSPHO1 phosphatase | recombinant PHOSPHO1, absorbance phosphatase assay | inhibition, % at 13.3 µM | 290,000 compounds, 1.1% hits | AID 1565; in the data active means inhibition above about 60%
HDAC3 inhib: blocks human histone deacetylase 3; recombinant HDAC3, fluorogenic peptide/trypsin coupled, fluorescence; O15379; 320,000 compounds, 0.15% hits; inhibition, % at 8.3 µM; in the data active means inhibition above about 26%, passing the limit was not always enough
Target sequence (O15379 whole entry, looked up): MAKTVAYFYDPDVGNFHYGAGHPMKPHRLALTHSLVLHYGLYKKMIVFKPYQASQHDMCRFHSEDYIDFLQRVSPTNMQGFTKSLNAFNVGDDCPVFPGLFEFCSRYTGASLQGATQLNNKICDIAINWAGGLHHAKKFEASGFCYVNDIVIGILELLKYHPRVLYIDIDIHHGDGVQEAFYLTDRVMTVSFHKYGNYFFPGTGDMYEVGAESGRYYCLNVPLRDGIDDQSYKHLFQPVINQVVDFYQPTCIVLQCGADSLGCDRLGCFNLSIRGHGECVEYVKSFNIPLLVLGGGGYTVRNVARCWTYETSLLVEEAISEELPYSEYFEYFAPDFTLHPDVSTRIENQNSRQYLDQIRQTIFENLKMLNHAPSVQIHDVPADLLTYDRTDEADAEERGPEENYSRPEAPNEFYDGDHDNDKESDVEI
TMEM16A act: activators or potentiators of mouse TMEM16A chloride channel; Q8BHY3; HEK293 TMEM16A/YFP-H148Q/I152L, iodide quench fluorescence; hits give low values; B-score at 10 µM; 340,000 compounds, 0.3% hits; AID 623877;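 active means fluorescence-ratio B-score plate-corrected deviation score at least 3 library SD below zero, with starting fluorescence score within 5 deviations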;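 further: channel opened by trigger with iodide after compound preincubation; score built on the fluorescence ratio of max minus min over baseline; more negative score means more quench and so TMEM16A activation or potentiation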
CHT PAM: allosterically activates the human high affinity choline transporter; Q9GZV3; CHT-expressing cells, membrane potential dye, choline EC20; hits give high values; LV-AA mutant CHT in HEK293 cells; B-score at 10 µM; 310,000 compounds, 0.49% hits;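 active means initial fluorescence not abnormally high and integrated response B-score, plate-corrected, over 3 SD above library mean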
TMEM16A inh: mouse TMEM16A channel inhibition, primary screen; HEK293 TMEM16A/YFP iodide influx fluorescence, ionomycin; Q8BHY3; 310,000 compounds, 1.2% hits; normalized B-score (activity score, 25-100; higher = stronger inhibition) at 10 µM; AID 588511;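 active means ratio plate-corrected score three or more library SD toward inhibition, starting fluorescence score within five deviations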;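 further: score derived from kinetic fluorescence span divided by baseline fluorescence per well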
TMEM16A reconf: TMEM16A (mouse) chloride channel inhibition, re-confirmation | shares compounds with TMEM16A inh | HEK293 TMEM16A/YFP-H148Q, iodide quench fluorescence; ionomycin added to raise cell calcium | inhibition, % at 10 µM | 2,300 compounds, 39% hits;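 active means mean duplicate percent inhibition, scaled so buffer wells are 0 and the reference blocker 100, over three buffer SD above buffer mean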
TMEM16A Ca cntr: counter-screen for TMEM16A inhibitors: effect on calcium mobilization. shares compounds with TMEM16A inh. TMEM16A/YFP HEK293, Fluo4 calcium mobilization. calcium response (% of ionomycin), % at 10 µM. 2,300 compounds, 2% hits. AID 652231;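 active means duplicate-averaged calcium signal over 20% of the ionomycin maximum, relative to buffer baseline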;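 further: each well's signal is peak minus trough fluorescence divided by its pre-addition baseline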
Parental YFP cnt: parental YFP-HEK293 iodide quench counter-screen activity; shares compounds with TMEM16A inh; ionomycin; YFP ratio F(max-min)/F0 at 10 µM; 2,300 tested, under 10 active;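 active means yellow fluorescent protein signal ratio exceeding the buffer control mean by over 5 SD of those controls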;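 further: ratio is mean of duplicate wells from kinetic YFP trace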
ClC-1 inh: rat ClC-1 inhibition, TMEM16A specificity screen; shares compounds with TMEM16A inh; CHO ClC-1-YFP, iodide influx fluorescence quench; iodide control reads 0, buffer control 100; ratio percent, % at 10 µM; 2,300 tested, under 10 active;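 active means duplicate-mean ratio percent above the mean of iodide-only control wells, which defines zero, plus 5 of their SD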;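 further: higher percent means stronger block of ClC-1 iodide influx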
Of the large screens only hits and unclear results are named; the others gave an inactive call (follow-up assays come after a bar, where shown).

COc1ccc2cc([C@H](C)C(=O)N(C)Cc3ccccc3N3CCCC3)ccc2c1	none | TMEM16A reconf 22% | TMEM16A Ca cntr inactive | Parental YFP cnt inactive | ClC-1 inh inactive
Cc1ccc(C(=O)Nc2nc(=O)n(C(=O)c3ccccc3C)s2)cc1	TMEM16A inh 25 | TMEM16A reconf 26% | TMEM16A Ca cntr inactive | Parental YFP cnt inactive | ClC-1 inh inactive
COC(=O)COc1ccc(S(=O)(=O)Nc2ccc3c(c2)OCCO3)cc1Cl	TMEM16A inh 25 | TMEM16A reconf 46% | TMEM16A Ca cntr inactive | Parental YFP cnt inactive | ClC-1 inh inactive
C/C(=N\NC(=O)c1cccc(Cl)c1)C1C(=O)c2ccccc2C1=O	TMEM16A inh 100 | TMEM16A reconf inactive | TMEM16A Ca cntr inactive | Parental YFP cnt inactive | ClC-1 inh inactive
Cc1ccc(NC(=O)C2=CCN(S(=O)(=O)c3ccc(F)cc3)CC2)c(C)c1	TMEM16A inh 100 | TMEM16A reconf inactive | TMEM16A Ca cntr inactive | Parental YFP cnt inactive | ClC-1 inh inactive
Cc1cnc(C(=O)OCC(=O)Nc2sc3c(c2C#N)CCC3)cn1	none (no result: PHOSPHO1 block)
CCn1c(C)cc(/C=C2/NC(=O)N(Cc3ccccc3F)C2=O)c1C	none
Cn1cccc1C1C=C(c2ccc(C(C)(C)C)cc2)Nc2ncnn21 (centres undefined)	TMEM16A inh 100 (no result: PHOSPHO1 block) | TMEM16A reconf 49.5% | TMEM16A Ca cntr inactive | Parental YFP cnt inactive | ClC-1 inh inactive
O=c1nccc(Nc2ccccc2)[nH]1	none
Cc1c(Cc2ccccc2)c(=O)oc2cc(OCc3ccc(C(=O)O)cc3)ccc12	none
CCOC(=O)c1c(NC(=O)CSc2nnc(-c3ccccc3C)n2C)sc(C(C)=O)c1C	TMEM16A inh 25 | TMEM16A reconf inactive | TMEM16A Ca cntr inactive | Parental YFP cnt inactive | ClC-1 inh inactive
COC(CNS(=O)(=O)c1cccc2nonc12)OC	none
CC1CCCN(S(=O)(=O)c2ccc(C(=O)Nc3nnc(-c4ccccc4Cl)o3)cc2)C1 (centres undefined)	TMEM16A inh 100 | TMEM16A reconf 22% | TMEM16A Ca cntr inactive | Parental YFP cnt inactive | ClC-1 inh inactive
COc1ccc(Cc2nc(-c3ccc(-n4cccc4)cc3)no2)cc1OC	TMEM16A inh 100 | TMEM16A reconf inactive | TMEM16A Ca cntr inactive | Parental YFP cnt inactive | ClC-1 inh inactive
NC(=O)COC(=O)c1ccc(S(=O)(=O)N2CCCCCC2)cc1	none
COc1ccccc1NS(=O)(=O)c1cccc(C(=O)NCC(c2ccccc2OC)N2CCCC2)c1 (centres undefined)	none (no result: PHOSPHO1 block)
COC(=O)COc1ccc(S(=O)(=O)Nc2ccc3c(c2)OCCO3)cc1C	TMEM16A inh 25 | TMEM16A reconf 18% | TMEM16A Ca cntr inactive | Parental YFP cnt inactive | ClC-1 inh inactive
CCOC(=O)CC(NC(=O)c1cc2cccc(OC)c2oc1=O)c1cccc([N+](=O)[O-])c1 (centres undefined)	none
COc1ccc(-c2nc(CN3CCC(c4ccccc4)CC3)c(C)o2)cc1OC	none
COC(=O)c1cc(CSc2nc3ccccc3[nH]2)oc1C	TMEM16A inh 25 | TMEM16A reconf 22% | TMEM16A Ca cntr inactive | Parental YFP cnt inactive | ClC-1 inh inactive
CCOCC(=O)Nc1cc(C(F)(F)F)ccc1Oc1cccc(Br)c1	TMEM16A inh 25 | TMEM16A reconf 18% | TMEM16A Ca cntr inactive | Parental YFP cnt inactive | ClC-1 inh inactive
O=C(CSc1nnnn1-c1ccccc1)Nc1ccc(N2CCOCC2)cc1	none
CCOC(=O)c1c(NC(=O)CSc2nc3cccnc3n2C)sc(C(C)=O)c1C	none
